Reference: PubChem BioAssay AID1851 (National Center for Advancing Translational Sciences (NCATS), 2009)
The campaign covered roughly 16,000 compounds. About 4,000 (25%) were called active. Roughly 26% stayed inconclusive and do not appear here. The call rests on the fitted dose curve; in most records, active means well fitted curve in the direction sought with a large enough effect; inconclusive means small, poorly fitted or top-dose-only effect, or effect the other way; inactive means no such curve, though single readings can be large or run the other way. These entries were drawn from the full list.

The compounds below were run against Cytochrome P450 2C9 (Homo sapiens) (UniProt P11712) (assay: Cytochrome panel assay with activity outcomes). Conditions: recombinant CYP, pro-luciferin dealkylation, luminescence, p450-cyp2c9; series mostly up to 57.1 µM; activity, negative = inhibition: at the top concentration.
Sequence of Cytochrome P450 2C9 (Homo sapiens) (P11712 whole entry, looked up): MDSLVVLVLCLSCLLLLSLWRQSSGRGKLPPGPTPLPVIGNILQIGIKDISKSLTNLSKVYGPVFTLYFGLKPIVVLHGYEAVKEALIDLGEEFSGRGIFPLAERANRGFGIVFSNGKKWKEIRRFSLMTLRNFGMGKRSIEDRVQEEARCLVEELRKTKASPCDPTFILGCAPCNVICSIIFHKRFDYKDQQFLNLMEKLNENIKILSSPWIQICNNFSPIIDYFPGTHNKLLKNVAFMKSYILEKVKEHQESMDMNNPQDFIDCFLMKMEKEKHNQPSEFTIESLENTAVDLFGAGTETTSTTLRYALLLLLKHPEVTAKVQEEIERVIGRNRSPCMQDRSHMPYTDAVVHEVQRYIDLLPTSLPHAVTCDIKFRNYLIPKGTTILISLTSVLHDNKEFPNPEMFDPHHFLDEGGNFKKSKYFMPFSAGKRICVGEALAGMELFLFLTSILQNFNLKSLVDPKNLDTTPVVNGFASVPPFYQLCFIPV
On the % scale 0 is the no-effect control and ±100 the full control effect.

AC50, inactive:
COc1ccc(NC(=O)N2CCCC3(CCN(C(=O)c4cnccn4)CC3)C2)cc1
CCN(CC)C(=O)C1=C(C)NC(=S)NC1c1cn(-c2ccccc2)nc1-c1ccc(Cl)cc1 (centres undefined)
CN1CC[C@@]2(CCCN(C(=O)c3cccn3C)C2)C1

AC50, active:
CCN(CC)C(=O)Cn1cc(/C=C(\C#N)C(=O)N2CCN(c3ccccc3)CC2)c2ccccc21 3.55 µM
CCOc1cc(/C=C2/C(=O)N(c3ccccc3)N=C2C)ccc1OC(=O)c1ccco1 0.631 µM
CN(Cc1ccccc1)Cn1ccnc1 2.51 µM
COc1cccc(NC(=O)CSc2nc3ccccc3cc2Cc2ccccc2)c1 6.31 µM
CCOC(=O)c1c(NC(=S)Nc2ccccc2)sc2c1CCN(CCc1ccccc1)C2 0.282 µM
CCSc1nc2c(c(=O)[nH]1)C(c1ccncc1)C(C(=O)OC(C)C)=C(C)N2 (centres undefined) 2.82 µM
COc1ccccc1CCn1c(=O)c(-c2cccc(F)c2)nc2cncnc21 2.51 µM
Cc1oc(-c2ccccc2F)nc1CSCC(=O)NCc1ccc2c(c1)OCO2 4.47 µM
Cc1ccc2nc(-c3cccnc3)oc2c1 25.1 µM
COc1ccc2oc(C(=O)c3ccccc3)c(N)c2c1 11.2 µM
CN(C)c1ncc2nc(CCc3ccccc3)c(=O)n(C3CC3)c2n1 12.6 µM
COc1ccc(CCN2C(=O)C(O)=C(C(=O)c3ccco3)C2c2cccs2)cc1OC (centres undefined) 1.41 µM
COC(=O)C(Cc1ccc(OC(=O)c2ccc(C(F)(F)F)cc2)cc1)N1Cc2ccccc2C1=O (centres undefined) 8.91 µM
COC(=O)CNC(c1ccccc1Cl)c1cc(Br)ccc1NC(=O)CCN1CCOCC1 (centres undefined) 15.8 µM
C=CCn1c(COc2ccccc2)nnc1SCC(=O)N/N=C/c1ccc(C)cc1 11.2 µM
Cc1ccccc1Cn1c(Cc2ccccc2)nc2ccccc21 5.01 µM
COc1ccc(N2C(=O)CC(S/C(N)=N/N=C(\C)c3cccs3)C2=O)cc1 (centres undefined) 3.98 µM
N#C/C(=C\Nc1ccccn1)C(=O)c1ccco1 3.16 µM
COc1ccc(C(=O)CN2C(=O)NC(C)(c3ccccc3)C2=O)cc1OC (centres undefined) 3.55 µM
Cc1cc(N2C(=O)C(O)=C(C(=O)c3ccco3)C2c2ccc(O)cc2)no1 (centres undefined) 11.2 µM
CS(=O)(=O)N1CCN(c2ccccc2NC(=O)c2ccc(Br)o2)CC1 20 µM
O=C(Cc1ccccc1)N/N=C/c1ccccc1OCc1ccc(Cl)cc1 7.94 µM
Cc1sc(NC(=O)C(C)C)c(C(=O)Nc2ccccc2)c1C 12.6 µM
O=C(Nc1ccc([N+](=O)[O-])cc1Cl)c1cc(Cl)ccc1O 0.631 µM
COc1cccc(-c2cncnc2NCCc2cnc[nH]2)c1 0.251 µM
CCN(CC)c1ccc2c(c1)OC(N)=C(C#N)C2c1cccnc1 (centres undefined) 7.94 µM
CS(=O)(=O)N1CCN(c2ccc([N+](=O)[O-])c(NCc3ccccc3)c2)CC1 12.6 µM
Cc1nn(C(=O)c2ccco2)c(C)c1Sc1ccc(Br)cc1 3.98 µM
CN(C)CCn1c(=O)n(Cc2ccco2)c(=O)c2c3c(sc21)CCCCC3 14.1 µM
C[C@@H](C(=O)Nc1ccc2ccccc2c1)[C@H]1C[C@]1(C)[C@H](NC(=O)OCc1ccccc1)c1ccccc1 1.58 µM
Cc1ccc(S(=O)(=O)N2CCOCC2)cc1NC(=O)COC(=O)CCC(=O)c1cccs1 14.1 µM

activity, negative = inhibition, inactive:
CCC(C)NC(=O)C1c2cc(OC)c(OC)cc2C(=O)N(C)C1c1cccs1 (centres undefined) 4.6%
O=C(c1cccc(F)c1)N1CCC[C@@]2(CCN(c3ccncc3)C2)C1 -15.9%
N#Cc1cccc(-c2ccc3ncnc(N4CCNCC4)c3c2)c1 20.7% [at 2.29 µM]
Cn1c(=O)c2[nH]c(CCC(=O)O)nc2n(C)c1=O 24.4% [at 11.4 µM]
CC1(C)CC(=O)c2cn3ncnc3nc2C1 5.85%
Cn1c(CN2CCCC2)nc2cc(NC(=O)C3CCCCC3)ccc21 0.65%
CC1CCN(CCc2nc3cc(NC(=O)NC4CCCCC4)ccc3n2C)CC1 -16%
CNc1ncnc2ccc(-c3ccccc3CN(C)C)cc12 -7.28% [at 2.29 µM]
CCc1cccc2c(C=C(C#N)C#N)cn(CC(=O)N3CCCCC3)c12 -10.4%
O=C1O[C@H](CN2CCOCC2)CN1/N=C\c1ccc([N+](=O)[O-])o1 8.64% [at 25.6 µM]
C[C@@H](C[N+](C)(C)C)OC(N)=O 1.12% [at 25.6 µM]
COCCn1c(=O)c(-c2cc(F)cc(F)c2)nc2cncnc21 4.81%
COCCn1c(=O)c(-c2cccc(F)c2)nc2cncnc21 -29.5%
COc1ccc(-n2c(=O)c(-c3cccc(F)c3)nc3cncnc32)cc1 2.43%
Cn1c(=O)c(-c2cc(F)cc(F)c2)nc2cncnc21 -20.8%
CS[C@@H](CC(=O)O)C(=O)O -8.91% [at 11.4 µM]
CCCNc1[nH]c(=O)n(C)c(=O)c1N=O -18.2%
CCOC(=O)CCN1C(=O)[C@H]2[C@H]3[C@H](O)[C@H](O)C/C(=N/OC/C=C(\C)CCC=C(C)C)[C@H]3CC[C@@H]2C1=O 3.33% [at 11.4 µM]
COc1ccc(C2C(C(=O)c3ccco3)=C(O)C(=O)N2Cc2cccnc2)cc1OC (centres undefined) 18%
COCCN1C(=O)C(=O)/C(=C(/O)c2cccc(OC)c2)C1c1ccco1 (centres undefined) -10.9%
Cc1noc(C)c1-c1cncnc1N1CCN(C)CC1 15.2% [at 2.29 µM]
COCCCN1C(=O)C(=O)/C(=C(/O)c2ccc(OC)cc2C)C1c1cccnc1 (centres undefined) -3.89%
c1csc(CNc2ccnc(-c3ccc4c(c3)OCO4)n2)c1 -22.4% [at 2.29 µM]
CCc1cc2c(nc1CC)CCN(CC/C(C)=N/O[C@@H](C)c1cn([C@@H]3COC[C@@H]3O)nn1)C2 18.9% [at 11.4 µM]
CC(=O)Nc1nc(NC(C)=O)c2[nH]c(CO)nc2n1 15.3% [at 11.4 µM]
O=[N+]([O-])c1ccc2c(c1)S(=O)c1ccccc1-2 (centres undefined) -1.14% [at 11.4 µM]
CO[C@H]1COC(=O)[C@H](C)NC(=O)C/C=C\[C@@H](C)[C@H](OC)COC(=O)[C@@H](OCc2ccccc2)/C=C\[C@@H]1C -13.3% [at 11.4 µM]
Cc1cccc(CNc2ccnc(-c3ccc(C(=O)N(C)C)cc3)n2)c1 -11.3% [at 2.29 µM]
O=C(Nc1cccc(F)c1)N1CCCC2(CCNCC2)C1 -19.3%
COc1ccc(CNc2ccnc(-c3ccccc3C(F)(F)F)n2)c(OC)c1 3.78% [at 2.29 µM]
COc1cc(/C=N\NC(=O)C2C(=O)NCC2c2ccccc2)cc(OC)c1O (centres undefined) -17%
O=S(=O)(C[C@H](O)C(Cl)(Cl)Cl)NNc1ccccc1 -2.23% [at 11.4 µM]
CON1C(=O)C(=O)N(OC)C(C)(C)C1C (centres undefined) -9%
COCCn1c(=O)c(-c2cccc(C#N)c2)nc2cnc(N(C)C)nc21 -1.58%
O=C(N/N=C/c1cccc([N+](=O)[O-])c1)c1cc2c(ccc3ccccc32)o1 8.69%
O=C(NNS(=O)(=O)c1ccc(Cl)cc1)C1CCN(Cc2ccccc2)CC1 -17.3%
O=C1[C@@H]2[C@@H](C(=O)N1c1ccc(OCc3ccccc3)cc1)[C@@H]1c3ccccc3[C@@H]2[n+]2ccccc21 0.978% [at 11.4 µM]
COc1ccc2[nH]cc(CCNc3ncncc3-c3ccccc3CN(C)C)c2c1 4.66% [at 2.29 µM]
N[C@@H](CSCc1ccccc1)C(=O)O 11.8% [at 11.4 µM]
CN(C)c1ncc2nc(-c3ccc(Cl)cc3)c(=O)n(Cc3ccc(F)cc3)c2n1 -15%
CN1CCN(c2ncc3nc(-c4ccc(Cl)cc4)c(=O)n(Cc4ccc(F)cc4)c3n2)CC1 -3.9%
O=C(Nc1cccc(-c2nc3ncccc3o2)c1)c1sc2cc(Cl)ccc2c1Cl -23%
O=C(O)C1CCCN1C(=O)OCc1ccccc1 (centres undefined) -14.5%
CCC(=O)O[C@H](CC(=O)O)C[N+](C)(C)C -21.4%
COc1ccccc1-c1ccc2ncnc(NCc3cnc(C)cn3)c2c1 -18.5% [at 2.29 µM]
Oc1ccccc1-c1nnc(-c2ccc(C(F)(F)F)cc2)o1 -14.7%
O=C(O)c1ccc(Sc2nnnn2-c2ccccc2)c([N+](=O)[O-])c1 19%
O=C(O)c1ccccc1N/N=C\c1ccnc2ccccc12 -98.6%
O=C(O)/C=C\C(=O)Nc1ccc2c(c1)-c1ccccc1C2 -10.9% [at 11.4 µM]
O=C(O)CCc1nc(-c2ccccc2-n2cccc2)no1 -3.02% [at 11.4 µM]
Clc1ccc2c(c1)N(CCCN1CCCC13CCCCC3)c1ccccc1S2 10.5% [at 11.4 µM]
COc1cccc(-c2nc(NCc3cccnc3)c3ccccc3n2)c1 -29.9% [at 2.29 µM]
CO[C@]1(C2=NCCN2)COc2ccccc2O1 17.2%
Cc1cc(=O)[nH]c2ccccc12 25.9%
COc1ccc(CNc2cc(-c3cccnc3)ncn2)c(OC)c1 17.1% [at 2.29 µM]
N[C@H](CCCC(=O)O)C(=O)O -23.2%
CC1(C)CC(=O)c2cnc(N)nc2C1 -20%
CS(=O)(=O)N1CCC2(CC1)CN(C(c1ccccc1)c1ccccc1)C2 11.5%
CC(C)Cc1nnc(NC(=O)c2ccc([N+](=O)[O-])cc2)s1 -27.3%
O=C(c1cnccn1)N1CCC2(CC1)CCN(c1ccccn1)CC2 0.265%
